PubChem BioAssay AID1347155 (National Center for Advancing Translational Sciences (NCATS), 2019)
Results filed as inconclusive are left out. A number with no mark means an inactive call. Active and inactive are the calls of the source. The call rests on the fitted dose curve; in most records, active means well fitted inhibition curve with a large enough effect; inconclusive means small, poorly fitted or top-dose-only effect; inactive means no such curve, though single readings can be large or run the other way.

system: Zika virus NS2B-NS3 protease (linked); experiment: Optimization screen NINDS Rhodamine qHTS for Zika virus inhibitors: Linked NS2B-NS3 protease assay; conditions: fluorogenic rhodamine substrate; series mostly up to 105 µM; activity change, negative = inhibition: at the top concentration
Excerpt: Avindra Nath, Ph.D., National Institute of Neurological Disorders and Stroke (NINDS), Bethesda, MD
Radhakrishnan Padmanabhan, Ph.D., Georgetown University (GU), Washington D.C.
Zika Virus causes congenital defects, including microcephaly and is associated with Guillain-Barre syndrome, eningoencephalitis and myelitis in infected adult. […] Using a target-based approach, we hope to establish a screening paradigm to uncover novel, cell-active NS2B-NS3 protease (Zika Virus) specific inhibitors from NCATS' collection of small molecules using qHTS.
Four assay panel was created to identify potential Zika Virus inhibitors. Namely, (1) GU unlinked NS2B-NS3 AMC tagged protease qHTS, (2) GU unlinked NS2B-NS3 Rhodamine tagged protease qHTS, (3) NINDS linked NS2B-NS3 AMC tagged protease qHTS, (4) NINDS linked NS2B-NS3 Rhodamine tagged protease qHTS. Active compounds were re-acquired and re-screened to confirm inhibition. Inhibitors were further screened against various confirmatory and counterscreens in dose response format.
Early Translation Branch (ETB)
National Center for Advancing Translational Sciences (NCATS), Rockville, MD
National Institute of Health (NIH), Bethesda, Maryland
For the linked assay, Nath lab (NINDS) provided the purified linked NS2B-NS3 protease which is consists of hydrophilic domain of NS2B linked to the NS3 protease domain by a flexible (-GGGGSGGGG-) linker. Control compound aprotinin is obtained from Thermo Scientific (#78432; Waltham, Massachusetts). Rhodamine110 substrate ([N-Cbz]-Nle-Lys-Arg-Arg-Rhod110-Arg-Arg-Lys-Nle-[N-Cbz]) was purchased from either Genscript or Bachem.
1536-well Protease (Rhodamine110 Substrate) Assay:
Briefly, 3 microL of enzyme (25 nM final concentration), in assay buffer (10 mM Tris-HCl pH 8.0 with 0.01% Tween 20) were dispensed into a 1,536-well solid-bottom black plate (Greiner Bio One, Monroe, NC). Twenty-three nL of compounds (final concentration range 7.28 nM to 114 microM) or control Aprotinin (final concentration range 3.47 nM to 114 microM) were transferred via Wako Pin-tool (Wako Automation, Richmond, VA). Samples were incubated (room temperature, protected from light) for 15 minutes followed by a 1 microL Rhodamine110 substrate addition (1.5 microM final concentration). Plates were then immediately read on a ViewLux High-throughput CCD imager (PerkinElmer, Waltham, MA) equipped with FITC fluorescence optics (480(20) nm excitation, 540(25) nm emission), then incubated (room temperature, protected from light) for 15 minutes (~15% conversion). The change in fluorescence intensity over the 15-minute reaction period was normalized against no-inhibitor and no-enzyme controls and the resulting percent inhibition data were fitted to a 4-parameter Hill equation. Aprotinin was used as intraplate control.

SMILES | outcome | activity change, negative = inhibition
C[C@@H]1O[C@@H](O[C@H]2C[C@@H](O)[C@]3(CO)[C@H]4[C@H](O)C[C@]5(C)[C@@H](C6=CC(=O)OC6)CC[C@]5(O)[C@@H]4CC[C@]3(O)C2)[C@H](O)[C@H](O)[C@H]1O | inactive | –
C[C@H]1O[C@@H](O[C@H]2[C@@H](O)C[C@H](O[C@H]3[C@@H](O)C[C@H](O[C@H]4CC[C@@]5(C)[C@H](CC[C@@H]6[C@@H]5CC[C@]5(C)[C@@H](C7=CC(=O)OC7)CC[C@]65O)C4)O[C@@H]3C)O[C@@H]2C)C[C@H](O)[C@@H]1O | – | 29.8% [at 228 µM]
C=CCN1CCC2(C)c3cc(O)ccc3CC1C2C (stereo not given) | – | 4.68%
CO[C@H]1[C@@H](O)CC(OC2[C@@H](O)CC(OC3[C@@H](O)C[C@H](OC4CC[C@@]5(C)C(CCC6C5CC(O)[C@]5(C)[C@H](C7=CC(=O)OC7)CCC65O)C4)O[C@@H]3C)O[C@@H]2C)O[C@@H]1C (stereo not given in full) | – | 28.1% [at 228 µM]
C[C@@H]1O[C@@H](O[C@H]2C[C@@H](O)[C@]3(CO)C4C(CC[C@]3(O)C2)[C@@]2(O)CC[C@H](C3=CC(=O)OC3)[C@@]2(C)C[C@H]4O)[C@H](O)[C@H](O)[C@H]1O (stereo not given in full) | – | 0%
C[C@H]1O[C@@H](O[C@H]2[C@@H](O)C[C@H](O[C@H]3[C@@H](O)C[C@H](O[C@H]4CC[C@]5(C)C6CC[C@]7(C)[C@@H](C8=CC(=O)OC8)CC[C@]7(O)C6CC[C@@H]5C4)O[C@@H]3C)O[C@@H]2C)C[C@H](O)[C@@H]1O (stereo not given in full) | – | 54.4%
C=CCN1CCC2(C)c3cc(O)ccc3C[C@H]1[C@H]2C | – | -10.8%
C=CCN1CC[C@]23CCCCC2[C@H]1Cc1ccc(O)cc13 (stereo not given in full) | – | -8.8%
CN1CC[C@@]23CCCC[C@@H]2[C@@H]1Cc1ccc(O)cc13 | – | -9.26%
C[C@@H]1[C@@H]2Cc3ccc(O)cc3[C@@]1(C)CCN2CCc1ccccc1 | – | -4.89% [at 228 µM]
CC1O[C@@H](O[C@@H]2C(O)C[C@H](O[C@@H]3C(O)C[C@@H](OC4CC[C@@]5(C)C6CC[C@]7(C)C(C8=CC(=O)OC8)CC[C@@]7(O)C6CC[C@@H]5C4)OC3C)OC2C)CC(O)[C@H]1O (stereo not given in full) | – | 5.19%
COC1C(O)C(C)O[C@@H](OC2CC[C@@]3(C)C4CC[C@]5(C)C(C6=CC(=O)OC6)CC[C@@]5(O)C4CC[C@@H]3C2)C1O (stereo not given in full) | – | 11.3%
C[C@@H]1[C@@H]2Cc3ccc(O)cc3[C@@]1(C)CCN2CC1CC1 | – | -1.76%
CC1OC(O[C@H]2C[C@@H](O)[C@]3(CO)[C@H]4[C@H](O)C[C@]5(C)[C@@H](C6=CC(=O)OC6)CC[C@]5(O)[C@@H]4CC[C@]3(O)C2)C(O)C(O)C1O (stereo not given in full) | – | -14.6%
C[C@H]1O[C@@H](O[C@H]2[C@@H](O)C[C@@H](O[C@H]3[C@@H](O)C[C@H](O[C@H]4CC[C@@]5(C)[C@H](CC[C@@H]6[C@@H]5CC[C@]5(C)[C@@H](C7=CC(=O)OC7)CC[C@]65O)C4)O[C@@H]3C)O[C@@H]2C)C[C@H](O)[C@@H]1O | – | 18% [at 228 µM]
CC(C)OC(=O)Nc1ccccc1 | – | -10.4% [at 228 µM]
CC[C@H](C)[C@H]1O[C@]2(C=C[C@@H]1C)C[C@@H]1C[C@@H](C/C=C(\C)[C@@H](O[C@H]3C[C@H](OC)[C@@H](O[C@H]4C[C@H](OC)[C@@H](O)[C@H](C)O4)[C@H](C)O3)[C@@H](C)/C=C/C=C3\CO[C@@H]4[C@H](O)C(C)=C[C@@H](C(=O)O1)[C@]34O)O2 | – | 15.2%
CC(C)=CCN1CC[C@@]2(C)c3cc(O)ccc3C[C@@H]1[C@@H]2C | – | -11.2% [at 228 µM]
CN1CC[C@@]23CCCCC2C1Cc1ccc(O)cc13 (stereo not given in full) | – | -6.91%
Cc1ccc2c(c1)[C@]13CCCC[C@@H]1[C@H](C2)N(C)CC3 | – | -3.81%
